MITF inh: MITF inhibitors, primary screen, biochemical, AlphaScreen, human; Microphthalmia-associated transcription factor (Homo sapiens), O75030; AlphaScreen MITF homodimerization, bead proximity signal; inhibition, % at 2.6 µM; hit rate 0.91% among 650,000; AID 1259374, 2018; in the data active means inhibition above about 50%;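 further: 0% = vehicle wells with protein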
TEAD-YAP inh: TEAD-YAP interaction inhibition, primary screen, TEAD-YAP interaction inhibitor project, luminescence, HEK-TIYL cells | TEAD-Gal4/YAP UAS-luciferase luminescence | inhibition, % at 9.12 µM | hit rate 1.4% among 640,000; in the data active means inhibition above about 32%;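 further: 0% = median of test compound wells and 100% = reference inhibitor wells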
FBW7 act: FBW7 E3 ligase activators, primary screen, biochemical, AlphaScreen, human; F-box/WD repeat-containing protein 7 (Homo sapiens), Q969H0; AlphaScreen FBW7–phospho-cyclin E peptide binding, activator screen; normalized activity (activation), % at 26.1 µM; hit rate 0.13% among 650,000; AID 1259310, 2017; in the data active means normalized activity above about 1.9%;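 further: purified mutant Fbw7 with reduced substrate affinity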
GPR151 ag: activators of human GPR151, primary screen, cell-based, PathHunter beta-arrestin, luminescence | AID 1508602, 2020 | PathHunter beta-arrestin GPR151 cells | activation, % at 11.2 µM | G-protein coupled receptor 151 (Homo sapiens), Q8TDV0 | hit rate 1% among 650,000; in the data active means activation above about 4.9%;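 further: 0% = median of compound wells and 100% = cells with positive control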
GPR151 conf act: GPR151 activators, triplicate retest, confirmation, cell-based, PathHunter beta-arrestin, luminescence | shares compounds with GPR151 ag | GPR151 PathHunter beta-arrestin cells, 90 min; % of EA-reagent control over plate median | activation, % at 11.2 µM | 6,700 tested, under 10 active;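 active means mean percent activation across replicates above the confirmation screen cutoff of 4.91%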
GPR119 counter: GPR119 activators in beta-arrestin cells, counter-screen for GPR151 activator project, cell-based, PathHunter beta-arrestin, luminescence, triplicate | shares compounds with GPR151 ag | 90 min; 0 = compound-well median, 100 = enzyme-acceptor control | activation, % at 11.2 µM | hit rate 0.3% among 6,700 | AID 1508611, 2020;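 active means mean percent activation in the counterscreen above 29.09%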;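 further: counterscreen on off-target GPR119 to flag nonselective hits from the GPR151 activator screen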
Target sequence (Q8TDV5 whole entry, looked up): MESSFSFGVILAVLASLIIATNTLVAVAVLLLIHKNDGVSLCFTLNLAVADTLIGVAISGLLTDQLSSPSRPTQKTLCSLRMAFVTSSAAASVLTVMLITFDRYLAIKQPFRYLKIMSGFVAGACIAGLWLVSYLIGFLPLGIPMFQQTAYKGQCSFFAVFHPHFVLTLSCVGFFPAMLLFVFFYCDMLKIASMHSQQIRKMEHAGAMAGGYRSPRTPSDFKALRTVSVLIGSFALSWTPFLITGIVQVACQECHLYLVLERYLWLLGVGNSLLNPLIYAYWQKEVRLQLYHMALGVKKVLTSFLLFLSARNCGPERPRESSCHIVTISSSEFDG
Numbers without * were called inactive; nt = no result given; ! = not active in a repeat. Most compounds without a hit are left out; they make up all but 3.5% or so of the library.

SMILES	MITF inh	TEAD-YAP inh	FBW7 act	GPR151 ag	GPR151 conf act	GPR119 counter
COc1ccc(Cl)cc1NC(=O)N1CCC(Cn2cnc3ccccc32)CC1	47	-5	0	2	nt	nt
CC(=O)c1c(C)[nH]c(C(=O)CSc2nnc(-c3ccc4c(c3)OCO4)o2)c1C	10	7	0	1	nt	nt
CN(C)CCNC(=O)C(=O)NCC1OCCN1S(=O)(=O)c1cccs1 (stereo not drawn)	-16	6	1	6.3*	0	4
Cc1c(N2C(=O)c3ccc(Br)cc3C2=O)c(=O)n(-c2ccccc2)n1C	3	-5	0	5.2*	0	-4
COC(=O)[C@H]1CN(C(=O)c2cnn(C(C)C)c2)C[C@@H]1c1ccc(F)cc1	-10	3	0	5.7*	0	-2
COCCn1nnnc1C(c1cc2cccc(C)c2[nH]c1=O)N1CCCCC1 (stereo not drawn)	0	5	0	5.2*	0	1
O=C(O)c1ccc(Nn2c(=S)[nH]c3ccccc3c2=O)cc1	5	-1	0	5.0*	0	-12
Cc1cc(N2CCN(C(=O)c3ccc(Cl)cc3Cl)CC2)c(F)cc1[N+](=O)[O-]	2	6	0	6.8*	1	6
CCOC(=O)c1ccc(NC(=O)c2cc(-c3ccc(OC)cc3)nc3ccccc23)cc1	2	2	0	0	nt	nt
CC(C)CCNC(=O)C1CCC(=O)N1C(C)C (stereo not drawn)	8	-6	0	5.2*	1	4
CC(C)CC1(C)NC(=O)N(Cc2nnc(-c3ccccc3Br)o2)C1=O (stereo not drawn)	3	-7	0	7.0*	1	1
O=C(NNC(=O)c1ccccc1I)c1cccs1	4	-2	0	5.8*	0	-11
CCOc1ccc2[nH]c(=O)c(CN(CCOC)C(=O)Nc3ccc(SC)cc3)cc2c1	2	-36	0	-1	nt	nt
COc1ccc2nc(NC(=O)Cn3c(=O)oc4ccccc43)sc2c1	8	-6	0	2	nt	nt
O=C(NCc1ccc(F)cc1)c1ccc2nc(-c3cccs3)c(-c3cccs3)nc2c1	2	11	0	4.9*	0	3
Cc1ccc(C2CC(=O)n3nc(N)nc3N2)cc1 (stereo not drawn)	14	-1	0	5.9*	0	5
CCc1ccc(NC(=O)CCc2ccc(CC)o2)cc1	1	-14	0	8.5*	0	-4
CC1=C(C#N)C(Nc2nccs2)(C(F)(F)F)C(=O)N1 (stereo not drawn)	10	-2	0	1	nt	nt
COc1ccc(COCC(O)CNCC2CC2(Cl)Cl)cc1 (stereo not drawn)	48	-7	0	-2	nt	nt
COc1ccc(C(=O)NC(c2ccc(C)cc2)c2cc(Cl)c3cccnc3c2O)cc1 (stereo not drawn)	15	10	0	1	nt	nt
O=C(c1ccc(S(=O)(=O)c2ccccc2)cc1)N1CCC(Cc2ccccc2)CC1	11	-2	0	1	nt	nt
Cc1cnc(Nc2ccncn2)nc1NC1CC1	-6	3	0	5.7*	1	0
CNC(=O)c1cc2c(=O)n3cccc(C)c3nc2n(C)c1=N	18	13	1	-2	nt	nt
Cc1cc(/C=c2/sc3nc4ccccc4n3c2=O)c(C)n1-c1ccc(Cl)c(Cl)c1	5	7	0	1	nt	nt
COc1ccc(C(=O)NCC(=O)OCc2ccc([N+](=O)[O-])cc2)cc1	4	-3	0	8.1*	0	-1
SMILES	MITF inh	TEAD-YAP inh	FBW7 act	GPR151 ag	GPR151 conf act	GPR119 counter
Cc1c(NC(=O)Nc2cccc(Cl)c2)cccc1[N+](=O)[O-]	27	-11	0	1	nt	nt
Cc1nc(CSc2nc3ccccc3c(=O)n2Cc2ccco2)cs1	-5	-4	0	-1	nt	nt
COc1cccc(C2=N/C(=C\c3cn(C(C)=O)c4ccccc34)C(=O)O2)c1	2	5	0	7.5*	0	8
Cc1cc(C)c(NS(=O)(=O)c2cccc(C(=O)O)c2)c(C)c1	12	4	0	1	nt	nt
O=C(NOC(=O)c1ccccc1Br)c1ccc(Cl)cc1	-10	8	0	8.0*	0	6
O=C(Nc1nnc(SCc2cccc(F)c2)s1)C1CC1	11	-4	0	12*	1	4
O=C(O)/C=C/c1ccc(O)c(O)c1	46	-5	0	0	nt	nt
CCOC(=O)c1cc2c(c(CSc3nc4ccccc4c(=O)n3Cc3ccc4c(c3)OCO4)c1)OCOC2	-7	-7	0	4.9*	3	10
COc1ccc(C2Nn3c(C)nnc3SC2C(=O)N2CCCC2)cc1Br (stereo not drawn)	10	6	0	5.1*	0	-5
Cc1ccc(CN2CCNC(=O)C2CC(=O)N2CCCN(Cc3ccccn3)CC2)o1 (stereo not drawn)	13	-1	0	5.6*	0	1
Cc1ccnc(SCC(=O)Nc2cccc(C(=O)O)c2)n1	0	2	0	0	nt	nt
NS(=O)(=O)c1ccc(CCNC(=O)c2cc(-c3ccccc3)nc3ccccc23)cc1	-16	3	0	6.2*	1	2
CCOC(=O)c1nn(CCO)c2c1CN(Cc1cccc(Cl)c1)CC2	5	6	0	10*	0	6
O=C(/C=C/c1ccccc1Cl)NC(=S)NNC(=O)c1cccs1	11	-51	0	5	nt	nt
Cc1cc(C)n2nc(C(=O)N/N=C/c3ccccc3)nc2n1	-1	-4	0	10*	-1	-8
O=C(O)CCN1C(=O)/C(=C/C=C/c2ccco2)SC1=S	20	23	-2	0	nt	nt
COc1ccc(/C=C/C(=O)Nc2ccccc2C)cc1OC	11	5	0	1	nt	nt
Nc1ccnc(Nc2cnccn2)n1	-9	-6	0	0	nt	nt
CN(Cc1ccccc1)c1cc(-c2ccncc2)nc(-c2cccnc2)n1	6	-7	0	1	nt	nt
CCCC(=O)NC(c1ccco1)c1c(O)ccc2ccccc12 (stereo not drawn)	11	1	0	-1	nt	nt
CCCCOc1nc2ccccc2nc1C(C#N)C(=O)OCC (stereo not drawn)	-13	-7	0	5.3*	0	-4
COc1cc(Nc2nc(-c3ccc(N4CCOCC4)nc3)nc3c2ncn3Cc2ccc(C(F)(F)F)cc2)cc(OC)c1OC	8	-7	0	6.6*	-1	-7
CCOc1cccc(CN2CCC(C(=O)NC(C)c3ccccc3)CC2)c1O (stereo not drawn)	0	1	0	5.6*	0	6
CC(=O)NCCSCc1cc2cccc3c2n(c1=O)CCC3	9	-11	0	6.3*	-1	-8

Assay outcomes deposited in PubChem by The Scripps Research Institute Molecular Screening Center.
